# Screening data deposited in PubChem by several laboratories.
# The list is not random: actives were taken first. Their share in the collection is about 27%.
# sEH act: activators of human soluble epoxide hydrolase; P34913; purified human sEH enzymatic activity, activator screen; activation, % at 2 µM; 91,000 compounds, 0.04% hits; in the data active = activation above about 37%
# CYP2C9 activ: increases human cytochrome P450 2C9 activity. AID 1024. activation factor at 5 µM. recombinant CYP2C9, luciferin-H conversion, luminescence; hits give high values; factor 1 = untreated enzyme, 0 = blocked. P11712. 96,000 compounds, 1.4% hits;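 active = activation factor of 2 or more for CYP2C9 at a 5 µM dose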;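 also: 0 = sulfaphenazole-blocked wells and 1 = vehicle-only wells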
# Target sequence (P11712 whole entry, looked up): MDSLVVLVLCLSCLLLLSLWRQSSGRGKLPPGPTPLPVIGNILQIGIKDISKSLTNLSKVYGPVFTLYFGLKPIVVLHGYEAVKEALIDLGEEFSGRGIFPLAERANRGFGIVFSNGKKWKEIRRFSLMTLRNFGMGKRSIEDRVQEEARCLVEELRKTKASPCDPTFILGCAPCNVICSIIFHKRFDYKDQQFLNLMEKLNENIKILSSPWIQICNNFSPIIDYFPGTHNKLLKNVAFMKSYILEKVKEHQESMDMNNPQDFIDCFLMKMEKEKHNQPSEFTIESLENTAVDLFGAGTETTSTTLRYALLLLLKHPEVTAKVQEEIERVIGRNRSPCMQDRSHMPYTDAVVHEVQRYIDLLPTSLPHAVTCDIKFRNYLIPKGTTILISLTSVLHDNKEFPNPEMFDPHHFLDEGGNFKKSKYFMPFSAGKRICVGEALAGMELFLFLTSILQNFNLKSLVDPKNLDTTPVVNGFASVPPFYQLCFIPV
# CYP2C19 activ: cytochrome P450 2C19 (human) activation. recombinant CYP2C19, luciferin-H EGE luminescence; hits give high values; 0 = fully inhibited enzyme, 1 = untreated enzyme. activation factor at 5 µM. 96,000 tested, under 10 active;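 active = activation factor of at least 2 at 5 µM in the primary screen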;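 also: 0 = wells with 2.5 mM tranylcypromine and 1 = vehicle-only wells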
# CYP2C9 inh: blocks human cytochrome P450 2C9 | CYP2C9 Supersomes, luciferin-H conversion, luminescence | inhibition, % at 5 µM | 96,000 compounds, 20% hits;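 active = blocking of liver enzyme CYP2C9 beyond about 50% at 5 µM, limit read from the data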
# sEH inh: soluble epoxide hydrolase (human) inhibition; recombinant human sEH enzymatic activity assay; inhibition, % at 2 µM; 91,000 compounds, 0.34% hits; AID 707; in the data active = inhibition above about 80%
# CYP2C19 inhib: human CYP2C19 inhibition | P33261 | CYP2C19 Supersomes, luciferin-H EGE luminescence, 30 min | inhibition, % at 5 µM | 96,000 compounds, 21% hits | AID 778;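 active = CYP2C19 inhibition above a set limit at 5 µM in the primary screen, cut at about 50% in these data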;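 also: plate controls were negative control wells for no effect and 2.5 mM tranylcypromine positive control for full effect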
# * marks the source's active call; other numbers are inactive results; . = no result given.
SMILES,sEH act,CYP2C9 activ,CYP2C19 activ,CYP2C9 inh,sEH inh,CYP2C19 inhib
CCC(Oc1ccccc1)C(=O)N1CCN(CC)CC1 (stereo not given),8.8,1,1,3.2,-10.8,-1.0
COc1ccccc1C(=O)Nc1ccccc1N1CCOCC1,-1.9,0.5,0.6,46.4,4.6,37.1
Cn1nnnc1SCc1cn2cccnc2n1,-7.3,1.2,1.2,-15.8,6.8,-15.6
CCOC(=O)CN1CCc2c(C)nc3c(-c4ccc(OC)c(OC)c4)cnn3c21,.,0.9,1.1,12.9,.,-5.9
Cc1[nH]c2ccc(F)cc2c(=O)c1SC(F)(F)C(F)F,-8.5,1,0.8,-2.7,8.2,23.2
COC(=O)NCC12CC3CC(C1)CC(CNC(=O)OC)(C3)C2,.,1.1,0.6,-12.9,.,37.5
COc1nc(C)nc(NC(=O)NS(=O)(=O)c2ccc(C)cc2)n1,-4.7,1.2,1,-21.4,7.7,-0.4
COc1cc(CNCCc2ccccc2F)ccc1OCc1ccc(Cl)nc1,1.4,0.7,0.2,33.3,0.1,75.7*
Cc1ccc(S(=O)(=O)NCc2ccc(C(=O)N3CCN(Cc4ccccc4)CC3)cc2)cc1,2.7,0.7,0.6,30.0,-5.8,38.6
Cc1ccnc(Sc2ncccc2[N+](=O)[O-])n1,11.1,1.5,1.1,-45.8,-11.2,-14.3
O=C(NCc1cccs1)c1cccnc1C(=O)O,12.0,0.9,1,5.5,-15.3,1.9
COc1ccc(OCC(=O)NC2CC(C)(C)NC(C)(C)C2)cc1,.,1.1,1,-7.7,.,-4.3
COc1ccc(CN2CCN(C(=O)CC(C)C)CC2)c2ccccc12,-9.5,0.9,0.5,9.8,8.2,52.5*
Cn1c(=O)[nH]c(=O)c2c1nc(SCC(=O)O)n2CCc1ccccc1,8.4,1,1,2.4,-9.7,-3.0
COc1cc(C)c(Cl)cc1S(=O)(=O)NCc1ccco1,-8.1,2*,0,-100.2,8.1,97.6*
Cc1nc(N2CCOCC2)c(C#N)c(C)c1Br,0.0,0.8,0.4,20.1,-0.1,55.6*
Cc1[nH]n2c(=O)cc(Cc3ccccc3)nc2c1C#N,-1.2,0.2,1.1,77.1*,4.1,-5.8
Fc1ccc(CSc2nc3ccccc3[nH]2)c2ccccc12,-20.8,0,0,97.5*,16.1,99.2*
COC(=O)c1cc(OC)c(OC)cc1N=CC1=C(O)CC(C)(C)CC1=O,14.0,0.7,0.7,29.8,-13.4,26.6
CCCOc1ccccc1C(=O)NC(CO)C(=O)O (stereo not given),-4.6,0.8,1.2,22.6,2.4,-18.5
O=C(CCCC(=O)OCC1CCCO1)OCC1CCCO1 (stereo not given),-3.9,0.6,1,38.2,1.0,-0.9
CCOC(=O)N1CCN(S(=O)(=O)c2cccc3nsnc23)CC1,.,0.8,0.2,18.8,.,76.3*
Cn1c(=O)n(CC(=O)OCc2ccccc2)c(=O)c2c1nc1n2CCCN1C1CCCCC1,20.5,.,.,.,-22.9,.
NC(=O)C1(N2CCCCC2)CCN(C2CC(=O)NC2=O)CC1 (stereo not given),13.6,.,.,.,-10.3,.
CCOc1ccccc1N(CC(=O)N1CCOCC1)S(=O)(=O)c1ccccc1,-1.0,0.2,0.7,76.1*,3.6,28.7
SMILES,sEH act,CYP2C9 activ,CYP2C19 activ,CYP2C9 inh,sEH inh,CYP2C19 inhib
O=C(CSc1nc2ccccc2[nH]1)c1ccc2c(c1)OCO2,10.0,0.3,0.1,71.1*,-11.8,92.3*
CCOC(=O)N1CCC(NC(=O)c2cccc3c2C(=O)N(c2ccc(OC)cc2)C3)CC1,9.2,0,0,98.3*,-10.9,96.6*
N#Cc1cc(C(=O)c2cc(Br)ccc2O)cn(C2CCCCC2)c1=O,13.0,1.1,1.1,-13.3,-14.7,-13.2
Cn1c(=O)c2c(SC3CCCC3)nc(C3CC3)nc2n(C)c1=O,.,0.9,1,7.5,.,-3.3
Cn1c(-c2ccccc2)cc2c3no[n+]([O-])c3ccc21,2.0,0.7,0.2,33.3,-2.6,80.3*
Cc1onc(-c2ccccc2Cl)c1C(=O)N1CCc2ccccc21,2.6,0.7,0.3,33.6,-4.1,69.3*
Cc1ccc(OCc2ccc(C(=O)Nc3c(C)nn(Cc4c(F)c(F)c(F)c(F)c4F)c3C)o2)c([N+](=O)[O-])c1,-6.0,0.4,0.4,56.8*,6.6,57.1*
Cc1ccc(O)c(N=CC2=C(O)c3ccccc3C2=O)c1,8.5,0.2,0.5,78.6*,-7.1,49.9
O=C(NCc1ccccc1)N1CCn2c(nc3ccccc32)C1,-6.8,.,.,.,6.3,.
Cn1c(=O)n(Cc2ccccc2)c(=O)c2c1nc1n2CCCN1CCc1ccccc1,1.8,0.7,0.4,33.1,-1.3,57.8*
COc1ccc(N2CCN(C(CNC(=O)c3cccc(Cl)c3)c3cccnc3)CC2)cc1 (stereo not given),-29.0,0.4,0.7,55.5*,28.1,33.8
COc1cc(OC)cc(C(=O)n2cnnc2N)c1,3.5,1,0.9,3.2,-4.7,10.6
CCCN1/C(=C2/SC(=S)N(CC)C2=O)C=Cc2ccccc21,-8.9,0.9,0.6,7.9,9.1,37.4
Cc1cc(=O)oc2cc(OCC(=O)N3CCCc4ccccc43)ccc12,-6.5,0.2,0.6,75.4*,5.2,44.0
CCCOc1ccc2ccccc2c1/C=N/n1c(C)nnc1-n1nc(C)cc1C,-1.6,0.8,0.2,18.0,1.9,82.6*
CCOC(=O)c1ccc(CSc2ncn[nH]2)o1,-0.6,1,0.8,4.3,1.7,20.6
O=C(Nc1ccccc1)N(CCCN1CCOCC1)Cc1cc2cc3c(cc2[nH]c1=O)OCCO3,-5.4,.,.,.,5.0,.
COc1ccccc1CC(=O)Nc1ccccc1O,8.9,3.5*,0.4,-245.1,-9.4,61.9*
COc1ccccc1C1CC(c2ccc(Cl)cc2)Nc2nc(N)nn21 (stereo not given),0.8,1,0.5,0.7,-1.0,50.4*
Cc1[nH]nc(N=CC2=C(O)CC(c3ccco3)CC2=O)c1-c1ccccc1 (stereo not given),2.9,0.4,0.7,60.7*,-2.6,28.4
CN(C)/C=C(/C#N)C(=O)c1cccc(Oc2ccc(C(C)(C)C)cc2)c1,-6.0,0.5,0.2,49.8,6.9,77.5*
COc1cc(-c2c(C#N)c(N)nc3c2CCCC3)cc(OC)c1OC,1.7,.,.,.,0.3,.
CCN(C(=O)Cc1ccc(Br)cc1)C1CCCCC1,10.3,0.6,0.8,36.8,-8.8,22.2
